Rows were chosen to be rich in hits. Some 19% of all compounds tested hit in one or more screens of this group.
HT1080 IDH1KD tx – HT-1080 IDH1 knockdown cell toxicity (counter line). HT-1080 IDH1 knockdown viability, ATP luminescence, 48 h. Potency, µM (highest dose often 46.1 µM), hits mostly cytotoxic. actives 2% (n = 360,000)
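IDH1KD HT-1080 cells, 750/well, RPMI + 5% FBS; compound pinned after 2 h settling; 48 h, 37 °C; CellTiter-Glo luminescence; % activity normalised to DMSO and no-cell wells; curves fitted, classed by r2 and efficacy.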
TDP1 cell CPT – growth inhibition of DT40 Tdp1-/-;hTDP1 cells with camptothecin (screen for TDP1 inhibitors); Potency, µM (highest dose often 46.2 µM), usual class: inhibitors; AID 686979; chicken DT40 Tdp1-/-;hTDP1 cells + 20 nM CPT, ATP luminescence, 48 h; actives 12% (n = 420,000); also: nearly all actives have a fitted effect of over 55% in size
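Chicken DT40 Tdp1-/- cells stably complemented with human TDP1 were seeded at 400 cells/well in medium containing 20 nM camptothecin, exposed to pin-transferred compounds, and grown at 37 °C for at least 48 hr. Viability was read as ATP luminescence.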
IL1B secr inh – blocks inflammasome-driven IL-1 beta release; THP-1 LPS/ATP IL-1B secretion, AlphaLISA, 16 h; hits give low values; actives 4.7% (n = 360,000); AID 743279; activity change, % at 57.5 µM; in the data active = activity change below about -50%; inconclusive = mostly about -30% to -49%
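THP-1 cells pretreated 1 hr with compounds (up to 57.5 uM final), then stimulated with LPS (250 ng/mL final) plus ATP (1.25 mM final); secreted IL-1B measured by AlphaLISA after 16 hr, decreased signal indicating inhibition.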
DT40 TDP1 no CPT – qHTS for Inhibitors of human tyrosyl-DNA phosphodiesterase 1 (TDP1): qHTS in cells in absence of CPT; DT40 Tdp1-/- hTDP1 cells, no CPT, ATP luminescence, 48 h; Potency, µM (top dose mostly 46.2 µM), actives largely listed as inhibitors; actives 15% (n = 420,000); AID 686978, 2013; also: nearly all actives have a fitted effect of over 55% in size
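A cellular qHTS used chicken DT40 cells lacking endogenous Tdp1 but carrying stably transfected human TDP1. Compounds were applied without camptothecin, and cell growth kinetics were judged by ATP-dependent luminescence after ≥48 hr.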
HT1080NT lethal – kills 2HG-producing HT-1080-NT fibrosarcoma cells | Potency, µM (series often up to 46.1 µM), most hits filed as cytotoxic | HT-1080-NT fibrosarcoma viability, CellTiter-Glo ATP luminescence, 48 h | actives 1.6% (n = 360,000) | AID 686970;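 also: NT is the 2HG producing partner of a matched IDH1 knockdown line; nearly all actives have a fitted effect of over 55% in size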
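A 48-hour cytotoxicity screen used HT-1080-NT cells plated 2 hours before compound delivery. ATP-based CellTiter-Glo luminescence measured viability, normalized to DMSO and no-cell controls.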
Numbers stand for hits; i = inactive; ? = inconclusive; nt = no result shown; ! = not active in a repeat; [ ] = dose if it differs, or a comment. Unless noted, calls follow the shape of the dose curve; as a rule, active = well fitted curve in the direction sought with a large enough effect; inconclusive = small, poorly fitted or top-dose-only effect, or another doubt; inactive = no such curve, though single readings can be large; an effect the other way counts as inactive or inconclusive.

SMILES | HT1080 IDH1KD tx | TDP1 cell CPT | IL1B secr inh | DT40 TDP1 no CPT | HT1080NT lethal
O=C(NCc1ccncc1)c1csc([C@@H]2O[C@H](CO)[C@@H](O)[C@H]2O)n1 | ? | 2.1µM | i | 2.3µM | i
Cc1cccc(N2CCN(C(=O)Cn3cnc4sc(C)c(S(=O)(=O)N5CCN(c6ncccn6)CC5)c4c3=O)CC2C)c1 (configuration not stated) | nt | 16µM | nt | 15µM | nt
COc1ccc(/C=C(/C#N)c2nc(-c3cc4ccccc4oc3=O)cs2)cc1 | nt | ? | nt | 15µM | nt
CCc1c(O)nc(SCC(=O)Nc2ccc(Cl)cc2)n(-c2ccccc2)c1=O | i | i | i | i | i
COc1ccc(N2CC(NC(=O)C(=O)c3c(C)[nH]c4ccccc34)CC2=O)cc1 (configuration not stated) | nt | i | nt | i | nt
O=S(=O)(Cc1ccccc1)N1CCN(c2nc(-c3cccs3)nc3ccccc23)CC1 | i | ? | nt | 13µM | i
COc1ccc(C(C)NC(=S)NCc2ccc(F)cc2)cc1 (configuration not stated) | i | 18µM | i | ? | i
Cc1cc(C)nc(SCCn2c(N(C)Cc3ccccc3)nc3c2c(=O)n(C)c(=O)n3C)n1 | i | ? | i | ? | i
Cc1ccc(CN(C(=O)COc2ccc([N+](=O)[O-])cc2)c2ccccn2)cc1 | nt | ? | nt | 16µM | nt
CCn1c(SCC(=O)Nc2nnc(C)s2)nc2c(c1=O)SC(C)C2 (configuration not stated) | i | i | i | ? | i
Cc1ccc(-c2nn(C(C)(C)C)c3ncnc(NS(=O)(=O)c4ccc([N+](=O)[O-])cc4)c23)cc1 | i | 21µM | i | 18µM | i
C[C@@H]1CN([C@H](C)CO)C(=O)CCCn2nncc2CO[C@@H]1CN(C)S(=O)(=O)c1ccc(Oc2ccccc2)cc1 | i | ? | i | ? | i
NC(=O)C1CCN(c2ccc(S(=O)(=O)N3CCC(Cc4ccccc4)CC3)cn2)CC1 | i | ? | i | 13µM | i
Cc1cc(NC(=O)CN2C(=O)NC3(CCCCCC3)C2=O)no1 | i | i | i | i | i
C#CC1(O)CC(C)N(C)C(C)C1 (configuration not stated) | i | i | i | i | i
COc1cc2nc(SCC(=O)Nc3c(C)cc(C)cc3C)n3nc(CCn4c(C)nc5ccccc54)nc3c2cc1OC | nt | ? | nt | i | nt
COC(=S)Nc1cccc(C(F)(F)F)c1 | i | i | nt | i | i
O=[N+]([O-])c1ccc(-c2csc(Nc3ccccc3)[n+]2Cc2ccccc2)cc1 | i | 21µM | i | 21µM | i
COCCN(CCOC)CC(O)COC(c1ccccc1)c1ccccc1 (configuration not stated) | i | i | i | 14.6µM | i
Nc1cccc2nc3ccccc3cc12 | 13µM | 6.51µM | i | ? | 18.4µM
CC(/C=C\C=C\c1ccccc1)=N\NC(=O)c1cncc(Br)c1 | i | 7.31µM | i | 7.31µM | i
CC(=O)Nc1ccc(S(=O)(=O)Oc2ccc(/C=N/NC(=O)c3ccc(Cl)cc3)cc2)cc1 | i | 20.6µM | i | 16.4µM | ?
CCC(C)NC(=O)Cn1cnc2sc(C)c(S(=O)(=O)N3CCN(c4ncccn4)CC3)c2c1=O (configuration not stated) | i | i | i | i | i
Cn1c(=O)c2c(SCC(=O)NCc3ccco3)nc(-c3cccc(F)c3)nc2n(C)c1=O | nt | i | nt | i | nt
CC(=NNC(=S)Nc1ccccc1Cl)c1ccccn1 | ? | 0.013µM | -102 | 0.15µM | i
SMILES | HT1080 IDH1KD tx | TDP1 cell CPT | IL1B secr inh | DT40 TDP1 no CPT | HT1080NT lethal
CCCn1cc(S(=O)(=O)c2ccc(OC)cc2)c(=O)c2cc(F)c(N3CCCC(C)C3)cc21 (configuration not stated) | nt | ? | nt | 18µM | nt
CCc1cccc(C)c1NC(=O)CCCn1c(=O)c2cccn2c2cccnc21 | i | 23µM! | i | ? | i
CCOc1ccc(/C=C/C(=O)Nc2sc3c(c2C(=O)OC)C(C(=O)OC)CC3)cc1 (configuration not stated) | nt | 9.2µM | nt | 9.2µM | nt
Cc1cccc(C)c1NC(=O)CCCSc1nnc(-c2ccc(F)cc2)n1-c1ccccc1 | i | ? | i | ? | i
N#C/C(=C\c1cccs1)c1nc2ccccc2[nH]1 | ? | i | i | i | ?
COc1ccc(CCNC(=O)c2ccc(S(=O)(=O)N(C)c3ccccc3)cc2)cc1OC | i | ? | i | 23µM | i
CC(C)(C)c1cc(=O)n(-c2ccccc2)[nH]1 | ? | 26µM | -97 | ? | ?
CCOc1ccc(OCC)c(NC(=O)C2CCCN(S(=O)(=O)c3ccc(C)cc3)C2)c1 (configuration not stated) | i | 25.9µM | i | 16.4µM | i
CC(C)(C)CC(=O)OCC(=O)[C@@]12OC(C)(C)O[C@@H]1C[C@H]1[C@@H]3CCC4=CC(=O)C=C[C@]4(C)[C@@]3(F)[C@@H](O)C[C@@]12C | nt | i | nt | i | nt
Cc1c(NC(=O)/C(C#N)=C/c2ccc(-c3ccccc3Cl)o2)c(=O)n(-c2ccccc2)n1C | i | ? | -73 | 29µM | i
CCCc1nn2c(=O)cc(COC(=O)c3cccc(NC(=O)COc4ccccc4C)c3)nc2s1 | nt | ? | nt | 18µM | nt
Cc1cc([N+](=O)[O-])ccc1NC(=O)Cc1ccc(F)cc1 | i | i | -58.9 | i | i
O=C(Cn1ccc2cc(S(=O)(=O)N3CCCC3)ccc21)NCc1ccco1 | i | i | i | i | i
Cc1ccc(S(=O)(=O)N2CC3CCC2C3)cc1 (configuration not stated) | i | i | i | i | i
COc1ccc(N(C)S(=O)(=O)c2ccc3c(c2)n(C)c(=O)c(=O)n3C)cc1 | nt | i | nt | i | nt
Cc1nc2ccccn2c1C(=O)NCc1cccnc1 | i | i | i | i | i
O=C(O)c1cc(S(=O)(=O)NCCOc2ccccc2)ccc1Cl | i | i | i | i | i
CN(c1ccccc1)S(=O)(=O)c1cccc(NC(=O)CC(C)(C)C)c1 | i | 16µM | i | 15µM | i
Cc1cc(Br)cn2c(Cc3cccc(Cl)c3)c(-c3cccc(Cl)c3)nc12 | i | ? | i | 26µM | i
O=C(NCC1CCCO1)c1nn2c(c1Cl)NC(c1ccc(F)cc1)CC2C(F)(F)F (configuration not stated) | i | 16.4µM | i | ? | i
CCCCOC(=O)C1=C(C)NC(=O)NC1c1ccccc1 (configuration not stated) | i | i | i | i | i
O=C(NNc1ccccc1[N+](=O)[O-])Nc1ccc(Cl)c(Cl)c1 | 18µM | ? | -93 | ? | 18µM
O=C(Nc1ccc(Br)cc1)c1cccc2c1C(=O)N(C1CCCCC1)C2 | i | i | i | i | i
Cc1ccc(S(=O)(=O)N2CCc3cc(C(=O)N(C)Cc4ccccc4)ccc32)cc1 | nt | 14.6µM | nt | 13µM | nt
Cc1cccc(C(=O)NC2=NC(c3ccc(Cl)cc3)CC(=O)N2)c1 (configuration not stated) | nt | i | nt | i | nt
CC(C)OC(=O)C(C(=O)C(F)(F)F)c1cc(NS(=O)(=O)c2ccc3ccccc3c2)c2ccccc2c1O (configuration not stated) | 12µM | 23µM | -61 | 21µM | 8.2µM
O=S(=O)(c1cccc2c(Cl)cccc12)N1CCCNCC1 | nt | 9.2µM | nt | 5.8µM | nt

Source: PubChem (National Center for Advancing Translational Sciences (NCATS))
